Data as given in PubChem BioAssay AID1159580 (chemical genetic matrix, 2015).
Hit rate of the full screen: of about 5,500 compounds, about 2,000 (36%) were called active. Inconclusive results (about 18%) are left out. The list shows a part of the results. Unmarked numbers belong to inactive results. Cut-off read from the data, not from the text of the source: active = normalized growth mostly below about 0.91 (no sharp cut-off); inconclusive = no clear call, values can overlap the other calls; inactive = mostly above about 0.92.

Assay: chemical genetic growth profiling, strain panel (AID 1159580);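 note: tested at 20 µM; growth read once vehicle control cultures reached saturation at 30 °C; 1 = growth at the plate median or of vehicle wells; lower values mean less growth of the strain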
Settings: growth OD
[1] = S. cerevisiae deletion strains, locus YAL013W, strain DEP1, active compounds read low
[2] = S. cerevisiae deletion strains, locus YDL101C, strain DUN1, active compounds read low
[3] = S. cerevisiae deletion strains, locus YDR150W, strain NUM1, active compounds read low
[4] = S. cerevisiae deletion strains, locus YGR078C, strain PAC10, active compounds read low
[5] = S. cerevisiae deletion strains, locus YGR229C, strain SMI1, active compounds read low
[6] = S. cerevisiae deletion strains, locus YHR030C, strain SLT2, active compounds read low
[7] = S. cerevisiae deletion strains, locus YJR075W, strain HOC1, active compounds read low
[8] = S. cerevisiae deletion strains, locus YMR263W, strain SAP30, active compounds read low
[9] = S. cerevisiae deletion strains, locus YNL322C, strain KRE1, active compounds read low
[10] = S. cerevisiae deletion strains, locus YAL040C, strain CLN3, active compounds read low
[11] = S. cerevisiae deletion strains, locus YCL061C, strain MRC1 (second series), active compounds read low
[12] = S. cerevisiae deletion strains, locus YDR363W, strain ESC2, active compounds read low
[13] = S. cerevisiae deletion strains, locus YER002W, strain NOP16, active compounds read low
[14] = S. cerevisiae deletion strains, locus YMR307W, strain GAS1, active compounds read low
[15] = S. cerevisiae deletion strains, locus YNL128W, strain TEP1, active compounds read low
[16] = S. cerevisiae deletion strains, locus YNL175C, strain NOP13, active compounds read low
[17] = S. cerevisiae deletion strains, locus YNL197C, strain WHI3, active compounds read low
[18] = S. cerevisiae deletion strains, locus YNL224C, strain SQS1, active compounds read low
[19] = S. cerevisiae deletion strains, locus YOR083W, strain WHI5 (second series), active compounds read low

O=C(O)CC(CC(=O)O)c1ccc(C(F)(F)F)cc1
normalized growth [1]: 0.994
normalized growth (S. cerevisiae deletion strains, locus YBR229C, strain ROT2, active compounds read low): 1
normalized growth (S. cerevisiae deletion strains, locus YCL061C, strain MRC1, active compounds read low): 0.981
normalized growth [2]: 0.999
normalized growth [3]: 0.938
normalized growth (S. cerevisiae deletion strains, locus YEL061C, strain CIN8, active compounds read low): 1.01
normalized growth [4]: 0.993
normalized growth [5]: 0.985
normalized growth [6]: 1.03
normalized growth (S. cerevisiae deletion strains, locus YHR087W, strain rtc3, active compounds read low): 1
normalized growth (S. cerevisiae deletion strains, locus YJR043C, strain POL32, active compounds read low): 0.991
normalized growth [7]: 0.993
normalized growth (S. cerevisiae deletion strains, locus YKL190W, strain CNB1, active compounds read low): 1
normalized growth (S. cerevisiae deletion strains, locus YLR039C, strain RIC1, active compounds read low): 1.02
normalized growth (S. cerevisiae deletion strains, locus YLR058C, strain SHM2 (second series), active compounds read low): 0.999
normalized growth (S. cerevisiae deletion strains, locus YLR085C, strain ARP6, active compounds read low): 1.02
normalized growth (S. cerevisiae deletion strains, locus YLR262C, strain YPT6, active compounds read low): 1.01
normalized growth (S. cerevisiae deletion strains, locus YML094W, strain GIM5, active compounds read low): 1.02
normalized growth (S. cerevisiae deletion strains, locus YMR219W, strain ESC1, active compounds read low): 0.999
normalized growth [8]: 0.993
normalized growth (S. cerevisiae deletion strains, locus YNL153C, strain GIM3, active compounds read low): 0.99
normalized growth (S. cerevisiae deletion strains, locus YNL298W, strain CLA4 (second series), active compounds read low): 1.04
normalized growth [9]: 1.01
normalized growth (S. cerevisiae deletion strains, locus YNR030W, strain Alg12, active compounds read low): 1.02
normalized growth (S. cerevisiae deletion strains, locus YPL055C, strain LGE1, active compounds read low): 0.918
normalized growth (S. cerevisiae deletion strains, locus YPL241C, strain CIN2, active compounds read low): 1.04
normalized growth (S. cerevisiae deletion strains, locus YPR135W, strain CTF4, active compounds read low): 0.963
normalized growth (S. cerevisiae strains, strain wild type, active compounds read low): 0.995

OC(c1ccc(C(F)(F)F)cc1)c1cccc(C(F)(F)F)c1 (stereo unspecified)
normalized growth (S. cerevisiae deletion strains, locus YAR019C, strain CDC15, active compounds read low): 0.972
normalized growth (S. cerevisiae deletion strains, locus YBL105C, strain PKC1, active compounds read low): 0.973
normalized growth (S. cerevisiae deletion strains, locus YBR135W, strain CKS1, active compounds read low): 0.973
normalized growth (S. cerevisiae deletion strains, locus YBR136W, strain MEC1, active compounds read low): 0.967
normalized growth (S. cerevisiae deletion strains, locus YBR160W, strain CDC28, active compounds read low): 0.969
normalized growth (S. cerevisiae deletion strains, locus YDL017W, strain CDC7, active compounds read low): 0.964
normalized growth (S. cerevisiae deletion strains, locus YDL028C, strain MPS1, active compounds read low): 0.974
normalized growth [2]: 0.975
normalized growth (S. cerevisiae deletion strains, locus YDL108W, strain KIN28, active compounds read low): 0.968
normalized growth (S. cerevisiae deletion strains, locus YDL132W, strain cdc53, active compounds read low): 0.974
normalized growth (S. cerevisiae deletion strains, locus YDL214C, strain PRR2, active compounds read low): 0.985
normalized growth (S. cerevisiae deletion strains, locus YDR052C, strain DBF4, active compounds read low): 0.977
normalized growth (S. cerevisiae deletion strains, locus YDR054C, strain cdc34, active compounds read low): 0.974
normalized growth (S. cerevisiae deletion strains, locus YDR226W, strain ADK1, active compounds read low): 0.977
normalized growth (S. cerevisiae deletion strains, locus YDR477W, strain SNF1, active compounds read low): 0.999
normalized growth (S. cerevisiae deletion strains, locus YER123W, strain YCK3, active compounds read low): 0.945
normalized growth (S. cerevisiae deletion strains, locus YER133W, strain GLC7, active compounds read low): 0.992
normalized growth (S. cerevisiae deletion strains, locus YFL009W, strain cdc4, active compounds read low): 0.981
normalized growth (S. cerevisiae deletion strains, locus YFL029C, strain CAK1, active compounds read low): 0.962
normalized growth (S. cerevisiae deletion strains, locus YFR003C, strain YPI1, active compounds read low): 0.969
normalized growth (S. cerevisiae deletion strains, locus YFR019W, strain FAB1, active compounds read low): 1
normalized growth (S. cerevisiae deletion strains, locus YFR028C, strain CDC14, active compounds read low): 0.975
normalized growth (S. cerevisiae deletion strains, locus YGR040W, strain KSS1, active compounds read low): 0.984
normalized growth (S. cerevisiae deletion strains, locus YGR052W, strain FMP48, active compounds read low): 1
normalized growth (S. cerevisiae deletion strains, locus YGR092W, strain DBF2, active compounds read low): 0.948
normalized growth [6]: 0.867
normalized growth (S. cerevisiae deletion strains, locus YHR079C, strain IRE1, active compounds read low): 0.885
normalized growth (S. cerevisiae deletion strains, locus YHR082C, strain KSP1, active compounds read low): 1.09
normalized growth (S. cerevisiae deletion strains, locus YHR205W, strain SCH9, active compounds read low): 0.949
normalized growth (S. cerevisiae deletion strains, locus YIL147C, strain SLN1, active compounds read low): 0.971
normalized growth (S. cerevisiae deletion strains, locus YJL095W, strain BCK1, active compounds read low): 0.953
normalized growth (S. cerevisiae deletion strains, locus YJL128C, strain PBS2, active compounds read low): 0.942
normalized growth (S. cerevisiae deletion strains, locus YJL157C, strain FAR1, active compounds read low): 1.01
normalized growth (S. cerevisiae deletion strains, locus YJR016C, strain ILV3, active compounds read low): 0.984
normalized growth (S. cerevisiae deletion strains, locus YJR066W, strain TOR1 (second series), active compounds read low): 1.04
normalized growth (S. cerevisiae deletion strains, locus YJR066W, strain TOR1, active compounds read low): 1.05
normalized growth (S. cerevisiae deletion strains, locus YKL048C, strain ELM1, active compounds read low): 0.977
normalized growth (S. cerevisiae deletion strains, locus YKL067W, strain YNK1, active compounds read low): 0.992
normalized growth (S. cerevisiae deletion strains, locus YKL101W, strain HSL1, active compounds read low): 0.97
normalized growth (S. cerevisiae deletion strains, locus YKL193C, strain SDS22, active compounds read low): 0.973
normalized growth (S. cerevisiae deletion strains, locus YKL203C, strain TOR2, active compounds read low): 1.02
normalized growth (S. cerevisiae deletion strains, locus YLR113W, strain HOG1, active compounds read low): 0.789 (active)
normalized growth (S. cerevisiae deletion strains, locus YLR133W, strain CKI1, active compounds read low): 0.999
normalized growth (S. cerevisiae deletion strains, locus YLR403W, strain SFP1, active compounds read low): 1.04
normalized growth (S. cerevisiae deletion strains, locus YML070W, strain DAK1, active compounds read low): 0.96
normalized growth (S. cerevisiae deletion strains, locus YMR001C, strain CDC5, active compounds read low): 0.973
normalized growth (S. cerevisiae deletion strains, locus YMR205C, strain PFK2 (second series), active compounds read low): 0.993
normalized growth (S. cerevisiae deletion strains, locus YMR277W, strain FCP1, active compounds read low): 0.974
normalized growth (S. cerevisiae deletion strains, locus YNL006W, strain LST8, active compounds read low): 0.966
normalized growth (S. cerevisiae deletion strains, locus YNL020C, strain ARK1, active compounds read low): 0.998
normalized growth (S. cerevisiae deletion strains, locus YNL161W, strain CBK1, active compounds read low): 0.984
normalized growth (S. cerevisiae deletion strains, locus YNL183C, strain NPR1, active compounds read low): 1.01
normalized growth (S. cerevisiae deletion strains, locus YNL207W, strain RIO2, active compounds read low): 0.978
normalized growth (S. cerevisiae deletion strains, locus YNL222W, strain SSU72, active compounds read low): 0.973
normalized growth (S. cerevisiae deletion strains, locus YNL307C, strain MCK1 (second series), active compounds read low): 0.989
normalized growth (S. cerevisiae deletion strains, locus YOL078W, strain AVO1, active compounds read low): 0.974
normalized growth (S. cerevisiae deletion strains, locus YOL136C, strain PFK27, active compounds read low): 0.968
normalized growth (S. cerevisiae deletion strains, locus YOR061W, strain CKA2, active compounds read low): 1
normalized growth (S. cerevisiae deletion strains, locus YOR119C, strain RIO1, active compounds read low): 1.07
normalized growth (S. cerevisiae deletion strains, locus YOR231W, strain MKK1, active compounds read low): 0.92
normalized growth (S. cerevisiae deletion strains, locus YOR329C, strain SCD5, active compounds read low): 0.967
normalized growth (S. cerevisiae deletion strains, locus YPL031C, strain PHO85, active compounds read low): 0.978
normalized growth (S. cerevisiae deletion strains, locus YPL153C, strain RAD53, active compounds read low): 0.991
normalized growth (S. cerevisiae deletion strains, locus YPL204W, strain HRR25, active compounds read low): 0.959
normalized growth (S. cerevisiae deletion strains, locus YPL209C, strain IPL1, active compounds read low): 0.973
normalized growth (S. cerevisiae deletion strains, locus YPL256C, strain CLN2, active compounds read low): 0.839 (active)
normalized growth (S. cerevisiae deletion strains, locus YPR025C, strain CCL1, active compounds read low): 0.968
normalized growth (S. cerevisiae deletion strains, locus YPR106W, strain ISR1, active compounds read low): 0.99
normalized growth (S. cerevisiae deletion strains, locus YPR111W, strain DBF20, active compounds read low): 1
normalized growth (S. cerevisiae deletion strains, strain NNK1, active compounds read low): 0.975
normalized growth (S. cerevisiae deletion strains, strain TSCII, active compounds read low): 0.975

OC[C@H]1O[C@@H](n2cnc3cncnc32)[C@H](O)[C@@H]1O
normalized growth [10]: 1.01
normalized growth [11]: 1.01
normalized growth [12]: 1
normalized growth [13]: 1.01
normalized growth [4]: 1.03
normalized growth [8]: 0.997
normalized growth [14]: 1
normalized growth [15]: 1.03
normalized growth [16]: 1.02
normalized growth [17]: 1
normalized growth [18]: 1.02
normalized growth [19]: 1.07

COc1ccccc1N1CCN(CCCNc2c(C)c(=O)n(C)c(=O)n2C)CC1
normalized growth [1]: 1.02
normalized growth [10]: 0.984
normalized growth [11]: 0.998
normalized growth [3]: 1
normalized growth [12]: 1.01
normalized growth [13]: 0.999
normalized growth [5]: 1.04
normalized growth [7]: 1.01
normalized growth [14]: 1.02
normalized growth [15]: 1
normalized growth [16]: 0.976
normalized growth [17]: 0.985
normalized growth [18]: 0.995
normalized growth [9]: 0.987
normalized growth [19]: 0.978
